Drawing on PubChem BioAssay AID588342 (National Center for Advancing Translational Sciences (NCATS), 2011), this text covers Potency for 107 compounds.

The whole screen tested about 360,000 compounds, of which about 25,000 (6.9%) were called active. Where a call stands in place of a potency, no number is given. Another 9% or so got no clear call; they are omitted. Calls follow the shape of the dose curve; as a rule, active = well fitted inhibition curve with a large enough effect; inconclusive = small, poorly fitted or top-dose-only effect; inactive = flat fitted curve, though single readings scatter. This excerpt belongs to a sample that is enriched for actives.
Potency is read from the fitted curve at half-maximal effect.

This experiment deals with Luciferin 4-monooxygenase (Photinus pyralis) (UniProt P08659). Briefly: qHTS profiling assay for firefly luciferase inhibitor/activator using purifed enzyme and Km concentrations of substrates (counterscreen for miR-21 project). Also: nearly all actives have a fitted effect of over 55% in size. Particulars: purified FLuc, luminescence inhibition; series mostly up to 57.5 µM. In a few lines: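 Biochemical qHTS of compounds, final roughly 60 µM downward over six points, against 10 nM purified firefly luciferase using Km concentrations of substrates (10 uM D-luciferin, 10 uM ATP) in Tris acetate pH 7.5 buffer; luminescence output.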
Sequence of Luciferin 4-monooxygenase (Photinus pyralis) (P08659 whole entry, looked up): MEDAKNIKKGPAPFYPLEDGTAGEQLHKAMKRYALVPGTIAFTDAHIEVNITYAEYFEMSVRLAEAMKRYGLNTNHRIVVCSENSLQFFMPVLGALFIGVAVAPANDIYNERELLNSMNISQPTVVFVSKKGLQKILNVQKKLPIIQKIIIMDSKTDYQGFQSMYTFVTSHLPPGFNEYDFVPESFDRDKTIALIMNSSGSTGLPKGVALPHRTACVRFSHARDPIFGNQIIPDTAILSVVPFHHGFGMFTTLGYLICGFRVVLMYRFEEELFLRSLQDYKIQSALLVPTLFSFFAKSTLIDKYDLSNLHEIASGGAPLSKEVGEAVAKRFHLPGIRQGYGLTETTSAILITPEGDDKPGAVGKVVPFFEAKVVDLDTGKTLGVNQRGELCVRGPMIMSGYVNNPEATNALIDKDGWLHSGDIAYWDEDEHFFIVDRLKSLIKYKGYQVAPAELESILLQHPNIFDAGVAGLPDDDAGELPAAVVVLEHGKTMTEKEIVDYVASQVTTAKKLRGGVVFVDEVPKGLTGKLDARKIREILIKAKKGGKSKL
On the technique in general: Quantitative high-throughput screening tests each substance at several concentrations.
Regarding `N=c1c2c(-c3ccccc3)c(-c3ccccc3)n(Cc3ccccc3)c2ncn1CCCO`, the Potency result is “inactive”.
`O=C1C=C(c2cccc(Br)c2)C[C@@H](c2ccc(F)cc2)C1`: the Potency entry is “inactive”.
As for `O=C(NCCOc1cccnc1)c1ccc(OC2CCN(Cc3ccccn3)CC2)cc1`, the Potency result was “inactive”.
Turning to `COc1cccc(-n2ccn(CC(=O)NCc3ccc(C)cc3)c(=O)c2=O)c1`, the Potency entry is “inactive”.
Take `CSc1ncccc1C(=O)Nc1ccc(C)cn1`: the Potency result was “inactive”.
For `COc1ccc(C(=O)Nc2nc(-c3ccc(OC)cc3)c(-c3ccc([N+](=O)[O-])cc3)s2)cc1`, the Potency result was “inactive”.
As to `Cc1ccccc1OCc1ccc(-c2nc(C#N)c(N3CCCCC3)o2)o1`, the Potency result was “inactive”.
`O=C(CN1CCN(C(=O)c2cccc(F)c2)CC1)Nc1ccccc1F`: the Potency entry was “inactive”.
In the case of `O=C(Nc1ccc(N2CCOCC2)cc1)c1ccc2c(c1)OCO2`, the Potency was 10.7 µM (active).
Then `Cc1cc(C)nc(N/N=C/c2ccc([N+](=O)[O-])o2)n1`, with “inactive”; and `O=C(c1ccc(F)cc1)N1CCC(n2nnc3ccccc32)CC1`, with 2.69 µM (active).
Then `Cc1ccnc(NS(=O)(=O)c2ccc(NC(=O)c3oc4ccc(F)cc4c3C)cc2)n1`, with 26.9 µM (active); and `Cc1ccc(-n2c(-c3ccc(Cl)cc3)n[nH]c2=S)cc1`, with “inactive”; and `O=C(COc1ccc(/C=N/NC(=O)c2ccc(O)cc2)cc1)Nc1ccc([N+](=O)[O-])cc1`, with “inactive”.
On to `O=C(Nc1ccc(NC(=O)c2ccccc2F)cc1)c1ccccc1F`, for which the Potency result was “inactive”.
As to `CCCCOC(=O)c1[nH]c(C)c(C(=O)OC)c1C`, the Potency is 12 µM (active).
The result for `Cc1nn(Cc2ccc(F)cc2)c(C)c1NC(=O)c1cc(CC(C)C)on1` reads “inactive”.
Regarding `CCc1cccc(C)c1NC(=O)COC(=O)CC1CCCC1`, the Potency result was “inactive”.
For `O=C(c1c(F)cccc1F)N1CCN(S(=O)(=O)c2ccc3c(c2)OCCO3)CC1`, the Potency result is “inactive”.
Then `O=C(N/N=C/c1sc(N2CCCCC2)nc1-c1cccs1)c1cccnc1`, with 21.3 µM (active).
Turning to `O=C1CC(c2ccccc2)=NN1c1ccc([N+](=O)[O-])cc1`, the Potency is 13.5 µM (active).
`Cc1ccc(C(=O)Nc2ccc(NC(=O)c3cccs3)cc2)c(C)c1`: the Potency entry was “inactive”.
Then `Cc1cccc(S(=O)(=O)CC(=O)Nc2nc(-c3ccccc3)cs2)c1`, with “inactive”.
The result for `COc1ccc(OC)c(CNC(=O)Cn2nc(C)c3c(C)n(-c4ccccc4)nc3c2=O)c1` reads “inactive”.
As for `O=C1C=C(c2cc(C(F)(F)F)cc(C(F)(F)F)c2)C[C@@H](c2ccc3c(c2)OCO3)C1`, the Potency result was “inactive”.
Then `COCCNS(=O)(=O)c1cc(-c2nn3c(C)nnc3c3ccccc23)ccc1C`, with “inactive”; and `c1ccc2c(c1)C(=NC1CCCCC1)NC2=NC1CCCCC1`, with “inactive”; and `COc1ccc(NC(=O)c2ccco2)cc1NC(=O)COc1ccc(C)c(C)c1`, with “inactive”.
Then `CCCc1cc(-c2nc(-c3ccc(C)cc3)cs2)ccn1`, with 23.9 µM (active); and `CCN(CC)C(=O)CSc1nc2ccsc2c(=O)n1Cc1ccccc1Cl`, with “inactive”; and `COc1ccc(CN(C)C(=O)c2cc(-c3ccc(C)cc3C)nc3ccccc23)c(OC)c1OC`, with “inactive”.
In the case of `CCOC(=O)NC(=O)CSc1nnc(SCCC(=O)O)s1`, the Potency entry was “inactive”.
Take `Cc1nnc(SCc2cc(=O)c3cc(F)ccc3[nH]2)n1C`: the Potency entry is “inactive”.
Take `COc1c(O)cc2oc(-c3ccc(O)c(O)c3)cc(=O)c2c1O`: the Potency was 19 µM (active).
On to `CCNC(=O)CC1C(=O)N(c2ccc(F)cc2)C(=O)N1CCc1sccc1C` (configuration not stated), for which the Potency result was “inactive”.
Consider `COc1ccc(-c2nnc(SCC(=O)Nc3ccccc3C)o2)cc1OC`, for which the Potency result was “inactive”.
Consider `COc1ccc2c(c1)CCc1c(C(=O)Nc3c(C)n(C)n(-c4ccccc4)c3=O)noc1-2`, for which the Potency is 23.9 µM (active).
Turning to `CCOc1ccc(OCC)c(NC(=O)c2c(C)nn(-c3ccccc3)c2-n2cccc2)c1`, the Potency result was “inactive”.
With `C[C@H](NC(=O)c1ccccc1)C(=O)OCC(=O)c1c[nH]c2ccccc12`, the Potency result is “inactive”.
The result for `CCC(=O)Nc1ccc(-c2ccc(N3CCCCC3)nn2)cc1` reads 12 µM (active); that for `CCOC(=O)c1cn(Cc2cccc(C)c2)nn1`, “inactive”.
The result for `COc1cccc(C(=O)N(Cc2cccc(Cl)c2)Cc2ccco2)c1` reads “inactive”; that for `C=CC(=O)OCCOCCOCCOCCOC(=O)C=C`, “inactive”.
Consider `CC(C)OCCCNC(=O)c1cc(Sc2ccc(F)cc2)nc2ccccc12`, for which the Potency result is “inactive”.
The result for `O=C1c2cccc3c([N+](=O)[O-])ccc(c23)C(=O)N1CC1CCCO1` (configuration not stated) reads “inactive”; that for `COc1cccc(OC)c1C(=O)Nc1ccc2c(c1)n(C)c(=O)n2C`, “inactive”.
In the case of `CCNC(=O)c1cnn(-c2ccccc2)c1-c1ccccc1`, the Potency result is “inactive”.
Take `O=C(NCc1cccs1)c1ccc2c(c1)ncn2C1CCCC1`: the Potency is 19 µM (active).
Turning to `COc1ccc(NC(=O)c2ccc3nc(CCc4ccccc4)oc3c2)c(OC)c1`, the Potency result was “inactive”.
Then `Cc1cccc(Nc2ccccc2C(=O)NCc2ccco2)c1C`, with “inactive”; and `O=C(Nc1ccc(Br)c2cccnc12)c1ccc(Cn2cc([N+](=O)[O-])cn2)o1`, with “inactive”.
As to `O=S(=O)(Nc1ccccc1N1CCOCC1)c1ccc(Cl)s1`, the Potency entry was “inactive”.
On to `C/C(=N\NC(=O)c1ccc2ccccc2c1)c1cccnc1`, for which the Potency is 19 µM (active).
For the compound `COc1ccc(CCNC(=O)c2ccc3c(c2)sc2nc(-c4ccc(C)cc4)cn23)cc1OC`, the Potency entry is “inactive”.
For the compound `Oc1ccc(/C=N/NC2=NCCCCC2)c(O)c1`, the Potency was 13.5 µM (active).
Regarding `CC12CCC(=O)N1C(C(=O)Nc1ccc(F)c(F)c1F)CS2` (configuration not stated), the Potency entry is “inactive”.
Consider `O=C(Nc1ccccc1C(F)(F)F)c1cc(-c2ccc(O)cc2)on1`, for which the Potency is 26.9 µM (active).
As for `O=C(NNC(=O)c1cccnc1)Nc1ccccc1`, the Potency entry is “inactive”.
Turning to `COc1ccc(OC)c(S(=O)(=O)Nc2c(C)nn(C)c2C)c1`, the Potency entry was “inactive”.
Consider `CC(=O)Nc1cccc(-c2cnc3ccccc3n2)c1`, for which the Potency is 12 µM (active).
Then `CCNCCC(=O)N1c2ccccc2Sc2ccc(NC(=O)OCC)cc21`, with “inactive”.
For `CCCCc1ccc(NC(=S)NCCCN2CCOCC2)cc1`, the Potency entry is “inactive”.
For the compound `CCOC(=O)Cn1c(=O)n(C2CCCCC2)c2nc(-c3cccc(OC)c3)nc(C(N)=O)c21`, the Potency entry was “inactive”.
The result for `CCN(CC(=O)Nc1cc(Cl)ccc1C)C(=O)CSCc1ccccc1` reads “inactive”; that for `Cc1ccc(-c2cc(N)n(Cc3cccc(Cl)c3)n2)cc1`, “inactive”.
`O=C(COC(=O)CCC(=O)c1cccs1)NCc1ccco1`: the Potency entry was “inactive”.
Consider `Cc1ccc(NC(=O)NCC(c2cccnc2)N2CCOCC2)cc1` (configuration not stated), for which the Potency result is “inactive”.
Then `O=C(Oc1cccc(NC2=NS(=O)(=O)c3ccccc32)c1)c1ccncc1`, with 26.9 µM (active); and `COc1ccc(CC(=O)NCCc2sc3nc(-c4ccc(OC)cc4)nn3c2C)cc1`, with “inactive”.
Then `CC(C)c1ccc(Nc2ncccc2C#N)cc1`, with 15.1 µM (active); and `CN(C)c1ccc(N/C=C/C(=O)C(F)(F)F)cc1`, with 10.7 µM (active); and `O=C(NC(=S)Nc1ccc(Cl)cc1Cl)C1CC1`, with 21.3 µM (active).
Then `CCCCn1c(=O)c2oc3ccccc3c2n(CC(=O)Nc2ccccc2OC)c1=O`, with “inactive”.
For `CCCSc1ncc(Cl)c(C(=O)Nc2sc3c(c2C(=O)NCCOC)CCCC3)n1`, the Potency entry is “inactive”.
The result for `CCc1ccc(S(=O)(=O)Nc2cc3c(C(=O)OCc4ccccc4)c(C)oc3c3ccccc23)cc1` reads “inactive”; that for `CCOC(=O)c1c(C)[nH]c(CCC(=O)Nc2ccc(OC)c(OC)c2)c1C`, “inactive”.
For the compound `C=CCn1c(SCC(=O)NC(=O)Cc2ccccc2)nc2ccccc2c1=O`, the Potency result was “inactive”.
Turning to `Cc1ccc(C)c(N2CCN(C(=O)Cc3c(C(=O)O)c(C)cn3C)CC2)c1`, the Potency entry was “inactive”.
For `O=C(NC(Nc1nc2ccc([N+](=O)[O-])cc2s1)(C(F)(F)F)C(F)(F)F)c1ccccc1`, the Potency result was “inactive”.
Consider `COc1cccc(NC(=O)CN(C)CC(=O)Nc2ccc3c(c2)CCC3)c1`, for which the Potency result is “inactive”.
Regarding `CC(CCCc1ccccc1)NC(=O)c1nn(-c2ccc(Cl)cc2)nc1CO` (configuration not stated), the Potency result was “inactive”.
In the case of `CCCCC(CC)C(=O)Nc1ccc(Cl)cn1` (configuration not stated), the Potency result was “inactive”.
Turning to `CN(C(=O)COc1ncnc2c1cnn2-c1ccccc1)C1CCCCC1`, the Potency entry was “inactive”.
Turning to `Cc1ccc(-c2nc3ccccn3c2Nc2c(C)cccc2C)o1`, the Potency result is “inactive”.
For the compound `CCCCOC(=O)Nc1nnc(CC(=O)NCc2ccccc2)s1`, the Potency result is “inactive”.
Then `NC1=NC(c2cc(F)cc(F)c2)n2c(nc3ccccc32)N1` (configuration not stated), with “inactive”; and `C=Cc1ccc(Cn2c(C(=O)OC)cc3sc(C)cc32)cc1`, with “inactive”.
The result for `CCOC(=O)c1sc(NC(=O)CSc2ncccn2)c(C#N)c1C` reads “inactive”.
For the compound `CCCn1c(=N)n(CC(O)COc2ccccc2OC)c2ccccc21` (configuration not stated), the Potency entry is “inactive”.
Regarding `O=C(c1ccccc1)N1CCC(CC2CC(c3ccc(Cl)cc3)=NO2)(C(=O)NCC2CCCCC2)CC1` (configuration not stated), the Potency entry was “inactive”.
As for `CC1(C)Cc2c(sc(NC(=O)C(=O)N3CCOCC3)c2C#N)CO1`, the Potency result was “inactive”.
On to `O=C(CNC(=O)c1ccc(F)cc1)c1ccccc1`, for which the Potency was 19 µM (active).
Consider `CCOc1ccccc1NC(=O)Cn1c(=O)n(-c2cccc(C)c2)c(=O)c2c1c1cc(OC)ccc1n2C`, for which the Potency result was “inactive”.
Regarding `CCc1cc2c(cc3c(=O)n(CC(=O)N4CCN(c5cc(Cl)ccc5C)CC4)ncn32)s1`, the Potency entry is “inactive”.
In the case of `CCCN(CCC)CCCNC(=O)Cn1cc2c(n1)-c1c(oc(C(=O)N3CCCC3)c1C)CC2`, the Potency entry was “inactive”.
For `O=C(NCc1ccco1)c1nn2cccnc2c1Cl`, the Potency result was “inactive”.
For `CCC(=O)N1CCc2cc(CNS(=O)(=O)c3ccc(Br)s3)ccc21`, the Potency entry was “inactive”.
As for `CSc1nnc(-c2ccc(C(F)(F)F)cn2)o1`, the Potency result was “inactive”.
Regarding `Cc1cccc(-n2c(C)cc(/C=N/NC(N)=S)c2C)c1`, the Potency result is “inactive”.
In the case of `O=C(O)c1ccc2c3c(cccc13)C(=O)N(OS(=O)(=O)c1ccccc1)C2=O`, the Potency is 26.9 µM (active).
With `O=C(COC(=O)CCCNC(=O)c1ccc(Cl)cc1)Nc1cc(Cl)ccc1Cl`, the Potency is 16.9 µM (active).
As to `O=C(Nc1ccc(N2CCOCC2)c(Cl)c1)c1ccc(S(=O)(=O)N2CCOCC2)cc1`, the Potency result was “inactive”.
As to `Cc1ccc(-c2noc(CSc3nnc(-c4ccncc4)n3-c3ccc(F)cc3)n2)cc1`, the Potency entry was “inactive”.
The result for `Cc1nc2ccccc2c(=O)n1-c1ccc(NS(=O)(=O)c2ccc(F)cc2F)cc1` reads “inactive”; that for `Cc1ccc2nc(/C(C#N)=C/c3ccc(-c4ccc(C(=O)OC(C)C)cc4)o3)[nH]c2c1`, “inactive”; that for `O=c1[nH]n(-c2ccc([N+](=O)[O-])cc2)c(=O)c2ccccc12`, “inactive”.
On to `COc1ccccc1N1CC(O)=C(c2nc3ccccc3s2)C1=N`, for which the Potency entry was “inactive”.
